PI4K2A block – inhibitors of human PI4K2A; 420,000 tested, 0.13% active; activity change, negative = inhibition, % at 76.9 µM; Q9BTU6; purified PI4K2A, ADP-Glo luminescence, 1 h; hits give low values; in the data active = activity change below about -50%; inconclusive = mostly about -30% to -49%
Target sequence (Q9BTU6 whole entry, looked up): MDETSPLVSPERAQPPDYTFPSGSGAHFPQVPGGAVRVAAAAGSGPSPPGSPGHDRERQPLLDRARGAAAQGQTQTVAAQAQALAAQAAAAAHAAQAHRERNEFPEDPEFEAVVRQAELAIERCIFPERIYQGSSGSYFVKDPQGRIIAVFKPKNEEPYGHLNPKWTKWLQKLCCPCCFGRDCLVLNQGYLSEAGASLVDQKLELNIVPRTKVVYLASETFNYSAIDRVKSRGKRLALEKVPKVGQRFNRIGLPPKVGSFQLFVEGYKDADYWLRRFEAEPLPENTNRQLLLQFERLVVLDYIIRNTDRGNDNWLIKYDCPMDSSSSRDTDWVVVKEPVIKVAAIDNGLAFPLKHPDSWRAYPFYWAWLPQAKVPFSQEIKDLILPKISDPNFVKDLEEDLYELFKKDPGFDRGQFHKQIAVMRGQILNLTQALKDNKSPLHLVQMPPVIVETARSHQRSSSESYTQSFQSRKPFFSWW
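ADP-Glo luminescence measured ADP generated by PI4K2A enzyme (4 ug/mL before mixing) with 1.2 mM PI substrate (pre-mix) and 300 microM ATP (pre-mix). Tris pH7.5 buffer with MgCl2, Triton X-100; 1 h reaction at ambient temperature.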
PI5P4K alpha inh – PI5P4K alpha (human) kinase inhibition | P48426 | PI5P4Kalpha enzyme, ADP-Glo luminescence, 60 min; hits give low values | max response, % | 330,000 tested, 1.2% active; active = max response of -50% or lower; inconclusive = between -30% and -50%; inactive = -30% or higher; also: value at the top dose of about 77 µM
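Quantitative HTS of the MLSMR library against PI5P4Kalpha with substrate. ATP added last at 5 microM final; room temperature, 60 minutes. Remaining ATP depleted, ADP converted and read as luminescence.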
Six1-Eya2 inh – inhibitors of human Six1/Eya2 interaction; activity change, % (no concentration beside the values); 360,000 tested, 0.56% active; AlphaScreen GST-Six1/His-Eya2 binding, biochemical; hits give low values; Q15475+O00167
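GST-Six1 + His-Eya2 (5X stock: 250/500 nM); Tris pH 8.0, 300 mM NaCl, 0.05% BSA, 0.02% Tween 20; GSH donor/Ni acceptor beads; 1 h 37 °C dark; AlphaScreen readout.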
Akt phos inh – inhibitors of Akt phosphorylation; 360,000 tested, 0.32% active; AID 651550; activity change, % for hits at 50 µM; Neuro2A IGF-stimulated pAkt S473 HTRF, 20 min; hits give low values; in the data active = activity change below about -80%; inconclusive = mostly about -51% to -80%
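Neuro2A cells (4,500/well, DMEM with 0.5% FBS) were treated with compound at a single 50 µM final concentration, stimulated with 6 nM IGF for 20 min at 37 °C, and lysed. Phospho-Akt Ser473 was read by HTRF as 665/615 ratio ×10^4.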
CtBP-E1A blk – CtBP/E1A binding inhibition | AlphaScreen GST-E1A/His-CtBP binding, 1536-well; hits give low values | activity change, % (concentration not given with the values) | 340,000 tested, 0.49% active | AID 651724
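GST-E1A and His-tagged CtBP (125 nM each as 5X stock) were preincubated with pin-transferred compound for 2 h at 37 °C in the dark, then glutathione donor and nickel acceptor beads were added for 1 h before AlphaScreen reading.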
Hits are given with their value; . = inactive; ? = inconclusive; / = no result given; ! = not confirmed by another sample. In the library only some 1.8% were active in any assay of this set; here they are far more common. Rule as the data show it, unless noted: active = activity change below about -65%; inconclusive = mostly about -30% to -63%; inactive = weaker than that.

SMILES	PI4K2A block	PI5P4K alpha inh	Six1-Eya2 inh	Akt phos inh	CtBP-E1A blk
CCOc1ccc2c(c1)-c1c(ssc1=S)C(C)(C)N2C	.	.	?	.	-71
Cc1ccc(C)c(S(=O)(=O)/N=C2\C=C(NS(=O)(=O)c3ccccc3)C(=O)c3ccccc32)c1	.	.	.	.	.
Cc1ccc(C(=O)C(C)CN2CCCCC2)cc1 (stereo unspecified)	.	/	/	/	/
Sc1oc(-c2ccccc2)cc1C=Nc1ccccc1	.	/	-71.2	.	-72.7
O=C(O)c1cccc(-n2cccc2/C=C2/NC(=O)N(c3ccc(Cl)cc3)C2=O)c1	?	-98.0	-76.5	.	?
CCCCOC(=O)Nc1ccc(OC)cc1S(=O)(=O)N1CCOCC1	.	.	.	-110%	.
CC(C)(CNC(=O)CCNC(=O)c1ccc(Br)cc1)N1CCOCC1	.	.	.	.	.
Cc1sc2nc(CN3CCCC3)nc(N3CCN(C(=O)c4ccco4)CC3)c2c1C	.	.	.	.	.
COc1cc(C(=O)Oc2c(OC)cc(C(=S)N3CCOCC3)cc2OC)cc(OC)c1OC	.	.	.	.	.
O=C(O)/C=C/C(=O)N1CCc2ccccc21	.	.	.	.	/
CC(C)c1ccc(S(=O)(=O)/N=C2\C=C(NS(=O)(=O)c3ccccc3)C(=O)c3ccccc32)cc1	.	-68	.	.	.
O=C(CCCCn1c(=O)c2ccccc2n(Cc2ccc(F)cc2)c1=O)NCc1ccco1	.	.	.	-99%	.
Cc1nn(C)cc1CN(C)C(=O)c1sc2cccc(Cl)c2c1Cl	.	.	.	.	.
O=C(O)Cn1c(O)c(C=Nc2ccccc2)sc1=S	.	.	.	-107%!	.
CCCCN(CCCC)Cc1cc2ccccc2c2c1COC2	-81	.	.	.	.
NC(=O)CSc1nc2scc(-c3ccco3)c2c(=O)n1-c1ccccc1	?	-70.5	?	.	.
CCN(CCS(=O)(=O)c1ccc(Br)cc1)Cc1nc2ccccc2c(=O)[nH]1	.	.	.	.	.
Oc1ccccc1C=NCCN1CCN(CCN=Cc2ccccc2O)C1c1ccccc1O (stereo unspecified)	.	.	-86	.	-99
CSc1ccc(/C=C/C(=O)c2c(O)cc(C)oc2=O)cc1	.	-54	.	.	.
C[C@@H]1CN([C@H](C)CO)C(=O)CCCn2nncc2CO[C@@H]1CN(C)C(=O)c1ccncc1	.	.	.	.	.
Cn1c(O)c(N=NC(=O)c2ccco2)c2ccccc21	.	.	.	.	.
CCCCN(Cc1ccco1)C(=O)C1CCCN(c2ncnc3c2nc2n3CCCCC2)C1 (stereo unspecified)	.	.	.	.	.
O=C(Oc1ccc2c(c1)OCC2=O)c1ccc(Cl)cc1	.	.	-66	.	.
N#CC1=C(N)SC(N)=C(C#N)C1CCc1ccccc1	.	-84	.	.	.
OC(c1cccc(Cl)c1)c1nc(-c2ccc3c(c2)OCO3)cs1 (stereo unspecified)	.	.	.	.	.
SMILES	PI4K2A block	PI5P4K alpha inh	Six1-Eya2 inh	Akt phos inh	CtBP-E1A blk
CCn1ncc(/C=C2/SC(=S)NC2=O)c1C	.	-66	.	.	.
Cc1ccc(Nc2nnc(SCC(=O)NCC3CCCO3)s2)cc1 (stereo unspecified)	.	.	?	.	.
CCn1cc(C(=O)O)c(=O)c2cnc(N3CCN(C(=S)NC(=O)c4ccc(Cl)cc4Cl)CC3)nc21	.	.	.	.	.
O=c1[nH]c2ccccc2c(O)c1-[n+]1ccccc1	.	.	.	.	.
CCn1c(CSc2nc(C)cc(C)n2)nnc1SCC(=O)Nc1ccccc1	.	/	.	.	.
C=CCn1c(CSc2ccccc2[N+](=O)[O-])n[nH]c1=S	.	-74	.	.	.
O=C(O)c1ccc(-n2cccc2/C=N\NC(=O)c2cc3cc(Br)ccc3o2)cc1	.	-92.7	.	.	.
O=C(NCc1ccccc1Cl)C(=O)NCC(c1ccco1)S(=O)(=O)c1cccs1 (stereo unspecified)	.	/	/	/	/
NS(=O)(=O)c1ccc(-c2cccc(/C=C3\SC(=O)NC3=O)c2)cc1	.	-56	.	.	.
O=C1CSC(c2ccccc2)N1CC12CC3CC(CC(O)(C3)C1)C2 (stereo unspecified)	.	.	.	.	.
COc1ccc(CNc2nc3nc(-c4ccccc4)cc(=O)n3[nH]2)cc1OC	.	.	.	.	.
CC(=O)Nc1cc(OC(C)=O)c2nonc2c1OC(C)=O	-53	/	.	/	?
FC(F)(F)c1cnc(C(c2ccccn2)c2ncn[nH]2)c(Cl)c1 (stereo unspecified)	.	.	-89	.	?
Cc1ccc(S(=O)(=O)CCc2ccccn2)cc1	.	.	.	.	.
C=CCn1c(COc2ccc(Cl)cc2)nnc1SCC(=O)N/N=C/c1cccc(O)c1	.	.	.	.	.
O=C(O)CNC(=O)CC1S/C(=N/N=C/c2ccccc2O)NC1=O (stereo unspecified)	.	.	.	.	/
O=C(O)c1ccc(-c2noc(-c3ccccc3F)n2)cc1	-68	/	/	/	/
Cc1nc2ccccc2c(=O)n1C1CCCCCC1	.	.	.	.	.
O=C(CC(=O)N/N=C/c1ccccc1O)NCc1cccnc1	.	.	-90	.	.
O=C(O)c1ccc2c(c1Nc1ccccc1)C(=O)c1ccccc1C2=O	.	-54	-66	.	?
C#CCOc1c(/C=C\c2nc(O)c([N+](=O)[O-])c(=O)[nH]2)cc(Br)cc1OC	.	-68	.	.	/
CSCC[C@H](NC(=O)OC(C)(C)C)C(=O)N/N=C/c1cccc2cccnc12	.	.	?	.	-74.7
ClN=C1C=CC=CC1=NCl	?	-77.1	.	/	.
O=C(Oc1c(Cl)cc(Cl)c2cccnc12)c1ccco1	.	.	-92.3	.	.
Cc1nc(N2CCOCC2)[nH]c(=O)c1[N+](=O)[O-]	.	.	.	.	.
CCOC(=O)c1sc(N2C(=O)C(O)=C(C(=O)c3ccco3)C2c2ccc([N+](=O)[O-])cc2)nc1C (stereo unspecified)	.	-80.4	.	.	.
O=C(NC(=S)Nc1ccccc1)c1cncc(C#Cc2ccccc2)c1	.	.	.	.	.
CSc1nc(C)cc(OCC(=O)N/N=C/c2ccccc2O)n1	.	.	-68	.	-69
CN1CCc2cc3c(c4c2[C@H]1[C@H](O)c1ccccc1-4)OCO3	.	.	.	.	?
CCc1[nH]nc2c1C(c1ccc(Br)s1)C(C#N)=C(N)O2 (stereo unspecified)	.	?	.	.	.
